This is one part of a sample in which hits are shown more often than they occur.
GBA enhancer – glucocerebrosidase activity enhancement; P04062; L444P Gaucher fibroblasts, 4-MU-glucoside fluorescence, 3 days; activation, % at 10 µM; 30,000 tested, 0.44% active; in the data active = activation above about 65%;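 note: 0% = vehicle wells and 100% = positive control wells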
Target sequence (P04062 whole entry L483P): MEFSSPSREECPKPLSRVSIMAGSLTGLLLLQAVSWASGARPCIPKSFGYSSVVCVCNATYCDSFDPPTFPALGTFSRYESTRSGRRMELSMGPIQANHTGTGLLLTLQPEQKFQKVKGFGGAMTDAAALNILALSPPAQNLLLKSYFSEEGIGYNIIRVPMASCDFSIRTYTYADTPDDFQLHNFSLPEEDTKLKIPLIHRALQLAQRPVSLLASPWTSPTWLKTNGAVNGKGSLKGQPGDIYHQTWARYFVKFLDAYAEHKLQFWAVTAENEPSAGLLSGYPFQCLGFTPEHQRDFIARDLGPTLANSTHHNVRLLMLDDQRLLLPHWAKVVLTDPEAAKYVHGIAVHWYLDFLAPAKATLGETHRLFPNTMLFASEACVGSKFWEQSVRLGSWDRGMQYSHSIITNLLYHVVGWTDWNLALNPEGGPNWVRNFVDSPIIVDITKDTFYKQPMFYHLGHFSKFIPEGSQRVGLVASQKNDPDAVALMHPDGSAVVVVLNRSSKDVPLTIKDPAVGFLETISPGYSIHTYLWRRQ
Active calls of the source: *.

Cc1cc(=O)[nH]c(SCC(=O)Nc2nc3c(s2)CCCC3)n1 was read as GBA enhancer -36.
COc1ccc(CNC(=O)CN(C(=O)c2cc3sccc3n2C)C2CCCC2)cc1 was read as GBA enhancer 10.
Cc1ccc(-c2nnn(CC(=O)Nc3ccccc3N3CCOCC3)n2)cc1 was read as GBA enhancer -18.
For CN(CC(=O)NCCN1CCN(Cc2ccccc2)CC1)S(=O)(=O)c1cccc2nsnc12 the results were GBA enhancer 17.
`CCOc1ccc(N2C(=O)CC(N3CCN(c4ccc(C(=O)c5ccncc5)cc4)CC3)C2=O)cc1` (configuration not stated) gave GBA enhancer -13.
O=C(NCCCn1ccnc1)Nc1ccc(Cl)c(Cl)c1 was read as GBA enhancer -3.
`CCn1c(CC(=O)Nc2ccc(C)cc2)nnc1SCC(=O)N1CCN(c2ccccc2)CC1` gave GBA enhancer -4.
COc1cccc(NC(=O)C2C3C=CC4(O3)C2C(=O)N(C2CC2)C4C(=O)NC2CCCCC2C)c1 (configuration not stated) was read as GBA enhancer -10.
Screening Cc1ccn2cc(C(=O)Nc3ccccc3N3CCOCC3)nc2c1 returned GBA enhancer 92*.
`Cc1ccccc1CS(=O)(=O)Cc1ccc(C(=O)NCc2ccco2)o1` gave GBA enhancer 171*.
Screening O=C(CN1CCN(S(=O)(=O)c2cc(Cl)ccc2Cl)CC1)Nc1ccc2c(c1)OCCO2 returned GBA enhancer 53.
`CCC(C)Oc1cccc(C(=O)Nc2ccccc2N2CCOCC2)c1` (configuration not stated) gave GBA enhancer -2.
COc1ccc(NC(=O)CN(C)S(=O)(=O)c2cccs2)cc1 was read as GBA enhancer -15.
Screening Cc1nc(NC(=O)c2ccccc2)sc1-c1csc(NCc2ccco2)n1 returned GBA enhancer 1.
Screening Cc1ccc(C(=O)C2=C(O)C(=O)N(CCCn3ccnc3)C2c2ccc(OC(C)C)cc2)o1 (configuration not stated) returned GBA enhancer 6.
Screening O=C(CCCNS(=O)(=O)c1cccc2nsnc12)NCc1ccccc1 returned GBA enhancer -16.
`CN(C1CCS(=O)(=O)C1)S(=O)C12CC3CC(CC(C3)C1)C2` (configuration not stated) gave GBA enhancer -11.
COC(=O)Nc1nc2c(C)cccc2s1 was read as GBA enhancer -9.
COc1cc(C(C)=O)ccc1OCC(=O)c1cc(C)n(C2CC2)c1C was read as GBA enhancer -4.
`Brc1ccc(C2=Nn3c(nnc3-c3cccnc3)SC2)s1` gave GBA enhancer 98*.
For Cc1sc2nc(CN(Cc3cccs3)C(=O)NC3CCCCC3)[nH]c(=O)c2c1C the results were GBA enhancer 17.
Screening COC(=O)CN1CCN(C(=O)c2ccc(F)cc2)c2ccccc2C1 returned GBA enhancer 106*.
For CN(C(=O)c1ccc(Cl)cc1)C1=CCCCC1CCC#N (configuration not stated) the results were GBA enhancer -34.
`CCOc1ccc(C(=O)N2CCC(C(=O)c3ccc4c(c3)OCCO4)CC2)cc1` gave GBA enhancer -63.
Cc1nc2ccccc2nc1OCC(=O)Nc1cc(C(F)(F)F)ccc1N1CCOCC1 was read as GBA enhancer -10.
Screening CCCCN(C)C(=O)CCCCn1c(=O)[nH]c2cc(OCC)c(OCC)cc2c1=O returned GBA enhancer 68*.
CCOC(=O)Cn1nnnc1C(CC)N(Cc1cc2c(C)cc(C)cc2[nH]c1=O)C1CCCC1 (configuration not stated) was read as GBA enhancer -25.
`CCCN(CCC)S(=O)(=O)c1ccc(C(=O)Nc2nnc(CSC)o2)cc1` gave GBA enhancer 8.
For CCCn1c(SCC(=O)Nc2ccccc2N2CCCCC2)nc2c1c(=O)n(C)c(=O)n2C the results were GBA enhancer 16.
CCOC(=O)C(NC(C)=O)(Nc1ccc(S(=O)(=O)Nc2cc(C)nc(C)n2)cc1)C(F)(F)F (configuration not stated) was read as GBA enhancer -9.
`COc1cccc(CNC(=O)C2CCN(S(=O)(=O)N3CC(C)CC(C)C3)CC2)c1` (configuration not stated) gave GBA enhancer -15.
`O=C(c1cccs1)N1CCN(S(=O)(=O)N2CCOCC2)CC1` gave GBA enhancer -2.
Screening O=C(Nc1ccccc1N1CCOCC1)c1ccc2ccccc2n1 returned GBA enhancer 20.
For Cc1ccccc1CS(=O)(=O)Cc1ccc(C(=O)NCCCN2CCCC2=O)o1 the results were GBA enhancer 13.
`FC(F)(F)c1ccc(N2CCOCC2)c(Nc2nc3ccccc3n3cnnc23)c1` gave GBA enhancer 75*.
Cc1cc(C)nc(-n2nc(C)cc2Nc2ccccc2)n1 was read as GBA enhancer 1.
`COc1cc(OC)c(NC(=O)CCc2nc(-c3ccc(C)cc3)no2)cc1Cl` gave GBA enhancer -3.
CN=C1SC(CC(=O)Nc2cccc(C(F)(F)F)c2)C(=O)N1C (configuration not stated) was read as GBA enhancer 135*.
N#CC1=C(N)N(c2ccccc2Sc2ccccc2)C(=O)C1 was read as GBA enhancer -2.
For COc1ccc(S(=O)(=O)N(Cc2ccccc2)Cc2nc(-c3ccccc3)no2)cc1 the results were GBA enhancer 0.
Screening COC(=O)CSc1nnc(-c2ccco2)n1Cc1ccco1 returned GBA enhancer -2.
`O=c1oc2ccccc2cc1C1=Nn2c(nnc2-c2cccnc2)SC1` gave GBA enhancer -9.
Screening Cc1ccccc1CS(=O)(=O)Cc1ccc(C(=O)NCCCN2CCOCC2)o1 returned GBA enhancer 23.
Screening O=C(Nc1cc(C(F)(F)F)ccc1N1CCOCC1)c1cncc(Br)c1 returned GBA enhancer -22.
For COCCN(CCOC)S(=O)(=O)c1ccc(C(=O)Nc2nnc(C)o2)cc1 the results were GBA enhancer -9.
For C=C(C)c1cccc(C(C)(C)NC(=O)NCCCn2ccnc2)c1 the results were GBA enhancer -16.
`COC(=O)c1cn(C(=O)c2ccc(Br)o2)c2ccccc12` gave GBA enhancer -15.
`Cc1nc(C)c(-c2csc(NCc3ccco3)n2)s1` gave GBA enhancer 98*.
For CCCS(=O)(=O)N1CCCC(C(=O)N2CCOCC2)C1 (configuration not stated) the results were GBA enhancer -12.
Screening O=C(CCn1c(=O)oc2ccccc21)NCc1cccs1 returned GBA enhancer -28.
Screening COc1nc(Nc2ccc(C(C)=O)cc2)nc(OC)n1 returned GBA enhancer 47.
For Cc1cc(NC(=O)CCC(=O)N(c2ccccc2)C2(C(=O)NC3CCCCC3)CCCC2)no1 the results were GBA enhancer -20.
For O=C(NCCCn1ccnc1)Nc1ccc(Cl)cc1 the results were GBA enhancer 122*.
CCC(Sc1nc(C)cc(=O)[nH]1)C(=O)Nc1nc2c(s1)CCCC2 (configuration not stated) was read as GBA enhancer 81*.
`Cc1cccc2sc(NC(=O)CN(C)S(=O)(=O)c3cccs3)nc12` gave GBA enhancer 76*.
CCOc1ccccc1-n1c(SCC(N)=O)nnc1-c1ccc(O)cc1 was read as GBA enhancer 116*.

Assay outcomes (PubChem)
